From the supplement of paper PMC6555819

Assays:
Test in all cases: PBM binding z-score (relative to random genomic background probes); higher = stronger binding; sequences stand for … in GC…GCGATTGACAGCGTAGAATGAAGG
[1] = test system: FXR:RXRa (NR concentration 270 nM, RXRa partner concentration 90 nM)
Procedure, shortened: (§1)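 Antibodies against each partner of ligand-free nuclear receptor dimers (one per run) detected binding on custom Agilent 4×180K protein-binding microarrays after 1 h incubation. The double-stranded probes had 34-nt variable regions carrying direct-repeat seeds, single-nucleotide variants, half-site ablations and random human genomic background sequences. Binding z-scores, from regression-normalized fluorescence, use the random background probes as reference.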

[2] = test system: LXRa:RXRa (NR concentration 270 nM, RXRa partner concentration 90 nM)
Procedure, shortened: as §1

[3] = test system: LXRa homodimer (NR concentration 270 nM)
Procedure, shortened: as §1

[4] = test system: LXRb:RXRa (NR concentration 270 nM, RXRa partner concentration 90 nM)
Procedure, shortened: as §1

[5] = test system: LXRb homodimer (NR concentration 270 nM)
Procedure, shortened: as §1

[6] = test system: PPARa:RXRa (NR concentration 270 nM, RXRa partner concentration 90 nM)
Procedure, shortened: as §1

[7] = test system: PPARg:RXRa (NR concentration 180 nM, RXRa partner concentration 90 nM)
Procedure, shortened: as §1

[8] = test system: PPARg:RXRa 270nM:90nM, anti-RXR (NR concentration 270 nM, RXRa partner concentration 90 nM)
Procedure, shortened: as §1

[9] = test system: PPARg:RXRa 30nM:10nM, anti-RXR (NR concentration 30 nM, RXRa partner concentration 10 nM)
Procedure, shortened: as §1

[10] = test system: PPARg:RXRa 90nM:30nM, anti-RXR (NR concentration 90 nM, RXRa partner concentration 30 nM)
Procedure, shortened: as §1

[11] = test system: PPARg:RXRa DBDmut IVT, anti-RXR (DBD mutation: RXRa K156A/R161A, NR concentration 270 nM, RXRa partner concentration 90 nM)
Procedure, shortened: as §1

[12] = test system: PPARg:RXRa IVT, anti-PPARg (NR concentration 270 nM, RXRa partner concentration 90 nM)
Procedure, shortened: as §1

[13] = test system: PPARg DBDmut:RXRa IVT, anti-PPARg (DBD mutation: PPARg1 K132A/R137A, NR concentration 270 nM, RXRa partner concentration 90 nM)
Procedure, shortened: as §1

[14] = test system: PPARg DBDmut IVT, anti-PPARg (DBD mutation: PPARg1 K132A/R137A, NR concentration 270 nM)
Procedure, shortened: as §1

[15] = test system: PPARg homodimer (NR concentration 180 nM)
Procedure, shortened: as §1

[16] = test system: PXR:RXRa (NR concentration 270 nM, RXRa partner concentration 90 nM)
Procedure, shortened: as §1

[17] = test system: PXR homodimer (NR concentration 270 nM)
Procedure, shortened: as §1

[18] = test system: RARa:RXR (NR concentration 270 nM, RXRa partner concentration 90 nM)
Procedure, shortened: as §1

[19] = test system: RARa homodimer (NR concentration 270 nM)
Procedure, shortened: as §1

[20] = test system: RARb:RXRa (NR concentration 270 nM, RXRa partner concentration 90 nM)
Procedure, shortened: as §1

Row | Sequence | PBM binding z-score [1] | PBM binding z-score [2] | PBM binding z-score [3] | PBM binding z-score [4] | PBM binding z-score [5] | PBM binding z-score [6] | PBM binding z-score [7] | PBM binding z-score [8] | PBM binding z-score [9] | PBM binding z-score [10] | PBM binding z-score [11] | PBM binding z-score [12] | PBM binding z-score [13] | PBM binding z-score [14] | PBM binding z-score [15] | PBM binding z-score [16] | PBM binding z-score [17] | PBM binding z-score [18] | PBM binding z-score [19] | PBM binding z-score [20]
1 | TCTCGGAGCACACGAAGGTCAGAGCTTTCCAGAG | 0.286 | 0.742 | -0.215 | 0.706 | -1.73 | 1.7 | 0.118 | 1.06 | 1.04 | 0.995 | 0.43 | 0.198 | -0.909 | -1.03 | 0.396 | 1.12 | -1.04 | 1.49 | -1.5 | 2.39
2 | ACTACTTGGTCAGCTGAGGTCACACACAATTCGG | 3.83 | 3.9 | 3.15 | 3.97 | 1.27 | 3.76 | 2.24 | 2.68 | 0.841 | 1.7 | 2.16 | 2.81 | 0.583 | 1.36 | 4.02 | 5.72 | 1.85 | 4.92 | 0.831 | 3.59
3 | ATCGAAAGGTCGTGAGGAGAGTATACAGAAAGGC | 5.47 | 4.45 | 0.57 | 3.32 | 1.13 | 4.93 | 3.66 | 4.22 | 1.53 | 2.94 | 0.395 | 1.64 | 1.22 | 1.09 | 2.69 | 3.21 | 0.666 | 4.09 | 0.902 | 3.91
4 | CCTAGTCGGTCAAGGTCACACACGCTATAGGTAC | 4.93 | 4.51 | 2.64 | 3.94 | 1.16 | 4.61 | 4.76 | 4.67 | 2.13 | 3.88 | 4.58 | 5.27 | 0.742 | 0.895 | 3.81 | 4.4 | 1.97 | 4.9 | 2.62 | 4.51
